# Tat transport – inhibitors of E. coli Tat protein transport; E. coli MC4100 TorA-mCherry Tat export, fluorescence; inhibition, % at 10 µM; hit rate 0.036% among 340,000; AID 488895;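 active means mean replicate inhibition at least 50% and at least half of replicates individually reaching 50%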;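 further: exported cargo escapes ClpAP degradation while cytoplasmic cargo is degraded and loses fluorescence; 0% = median of neutral control wells and 100% = median of NaSCN control wells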
# E coli growth-1 – bacterial growth inhibition, counter-screen for AddAB inhibitors; E. coli V3065 growth, OD600 absorbance, 18 h; inhibition, % at 11.9 µM; hit rate 0.27% among 330,000;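 active means inhibition above the campaign's mean inhibition across all tested compounds plus 3 SD, cut at about 9.9% in these data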;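 further: uninfected addAB+ strain grown without phage in ampicillin broth; 0% = DMSO wells and 100% = ciprofloxacin 0.95 µg/ml wells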
# AddAB inh – less growth of phage-infected E. coli with AddAB; hit rate 0.29% among 330,000; E. coli expressing H. pylori AddAB, absorbance growth; inhibition, % at 11.9 µM; AID 435030; in the data active means inhibition above about 12%;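 further: 0% = vehicle wells of infected cells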
# E coli growth-2 – E. coli growth inhibition | OD600 absorbance (no concentration beside the values) | AID 1053175 | Escherichia coli growth, OD600, 23 h; stronger effect = lower value | hit rate 0.21% among 330,000;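 active means OD600 absorbance below the run mean of sample wells minus 3.6 SD, in any replicate, cut at about 0.56 in these data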
# phage Ecoli inh – E. coli growth loss with phage present; inhibition, % at 11.9 µM; hit rate 0.26% among 360,000; growth absorbance; AID 651602; in the data active means inhibition above about 11%
# AddAB conf – confirmation screen: growth loss of phage-infected E. coli expressing H. pylori AddAB | shares compounds with AddAB inh | E. coli V3065 expressing H. pylori AddAB, T4 phage, OD; T4 phage with gene 2 nonsense mutations | inhibition, % at 11.9 µM | hit rate 64% among 880 | AID 488942;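 active means mean inhibition above a set limit taken from the earlier primary screen, cut at about 13% in these data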;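 further: higher means less bacterial growth since AddAB block lets phage replicate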
# RecBCD counter – reduces growth of phage-infected RecBCD+ E. coli, AddAB inhibitor counter-screen. shares compounds with AddAB inh. hit rate 73% among 880. E. coli V66 + mutant T4 phage, OD growth. AID 488955. inhibition, % at 11.9 µM;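 active means mean inhibition above the mean of solvent-only control wells plus 3 SD, cut at about 4% in these data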;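 further: optical density read after an 18 h incubation at 37 °C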
# bact viab count – reduces bacterial viability, AddAB inhibitor counter-screen. shares compounds with AddAB inh. absorbance (AddAB counterscreen). inhibition, % at 11.9 µM. hit rate 35% among 880. AID 488956; in the data active means inhibition above about 25%
# RecBCD conf – growth loss of phage-infected V66 E. coli, RecBCD confirmation screen | AID 651982 | shares compounds with phage Ecoli inh | inhibition, % at 11.9 µM | E. coli V66 + T4 2- phage, growth OD | hit rate 45% among 890;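 active means mean inhibition over triplicates exceeding the hit threshold derived in the original primary screen, cut at about 11% in these data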
# Ecoli viability – inhibits E. coli viability, flagging RecBCD hits as nonselective; shares compounds with phage Ecoli inh; absorbance (OD) growth; inhibition, % at 11.9 µM; hit rate 29% among 890; in the data active means inhibition above about 20%;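 further: E. coli strain V66 grown with compound alone and no phage infection; 0% = bacteria with DMSO vehicle only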
# AddAB counter – growth loss of phage-infected AddAB E. coli, RecBCD counter-screen; shares compounds with phage Ecoli inh; inhibition, % at 11.9 µM; E. coli expressing H. pylori AddAB + T4 phage, OD growth; gene 2 mutant T4, recBCD-deleted host; hit rate 45% among 890;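 active means mean inhibition above the solvent-only control wells' mean plus 3 SD, cut at about 22% in these data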;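 further: higher means less bacterial growth from phage killing when AddAB is blocked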
# Numbers without * were called inactive; / = no result shown. Only some compounds are listed: those with a hit (about 0.5% of all), similar ones and a draw of the others.
SMILES,Tat transport,E coli growth-1,AddAB inh,E coli growth-2,phage Ecoli inh,AddAB conf,RecBCD counter,bact viab count,RecBCD conf,Ecoli viability,AddAB counter
CCCC(=O)Nc1ccc(C(=O)NN=Cc2ccc([N+](=O)[O-])o2)cc1,/,/,/,0.62,/,/,/,/,/,/,/
CC(C)c1ccccc1NC(=S)NCc1nc2ccccc2[nH]1,-3,0,0,0.68,3,/,/,/,/,/,/
CCCC(=O)NC(c1ccc(C(C)C)cc1)c1ccc2cccnc2c1O (stereo not drawn),-1,27*,26*,/,21*,21*,19*,20,14*,17,21
COc1ccc(OCC(O)CNC(=O)c2ccc(Br)cc2)cc1 (stereo not drawn),1,2,0,0.73,3,/,/,/,/,/,/
CCC(=O)NC(c1ccc(C)cc1)c1ccc2cccnc2c1O (stereo not drawn),-3,29*,24*,/,24*,22*,24*,17,15*,21*,29*
COc1ccc(OC2C=CC(c3ccccc3)OC2COC(=O)CCC(C)=NOC(C)c2cn(C3COCC3O)nn2)cc1 (stereo not drawn),/,/,/,0.691,/,/,/,/,/,/,/
COc1ccc(C=NN(C)C2=NS(=O)(=O)c3ccccc32)cc1OC,/,/,/,0.7,/,/,/,/,/,/,/
CCCC(=O)NC(c1ccc(N(C)C)cc1)c1ccc2cccnc2c1O (stereo not drawn),1,28*,31*,/,26*,25*,22*,20,17*,24*,29*
CCOc1ccc(NC(=S)NCc2nc3ccccc3[nH]2)cc1,-35,16*,20*,0.56,20*,32*,19*,24,17*,16,29*
O=[N+]([O-])c1cc(Cl)c2cccnc2c1O,-9,62*,68*,0.067*,52*,63*,70*,63*,78*,79*,63*
O=c1c(=Cc2ccco2)sc2n1CN(c1cccc(Br)c1)CN=2,/,/,/,0.78,/,/,/,/,/,/,/
CCN(CC)N=Nc1[nH]nc2nc(C)cc(C)c12,25,87*,35*,0.56*,14*,93*,9.3*,51*,10,10,76*
O=[N+]([O-])c1cc(F)c2cccnc2c1O,-19,54*,53*,0.083*,40*,50*,49*,41*,53*,53*,48*
FC(F)Oc1ccc(NC(=S)NCc2nc3ccccc3[nH]2)cc1,-74,17*,16*,0.54,17*,33*,19*,22,21*,19,36*
CC(=O)c1c(C)n([O-])c2cc(C)ccc2[n+]1=O,-3,25*,23*,0.54*,11*,63*,10.0*,56*,8,9,52*
Cc1cc(C)c2c(N=NN3CCCCC3)[nH]nc2n1,-7,89*,98*,0.65,14*,91*,7.7*,43*,9,10,53*
O=C(Cn1ccc(C(F)(F)F)n1)NN=Cc1ccc(N2CCOCC2)cc1,/,/,/,0.67,/,/,/,/,/,/,/
Oc1ccc2c(c1)oc1cc(O)ccc12,2,-2,1,0.59,1,/,/,/,/,/,/
CC(C)(C)[C@]1(O)CCN2CC3c4ccccc4CCc4cccc(c43)C2C1 (stereo partly drawn),/,/,/,0.68,/,/,/,/,/,/,/
COC(=O)C1=CC(C(=O)OC)C2C3=C(C(=O)C2(C)C)C(c2ccccc2)C2C(=O)N(C)C(=O)C2C3C1 (stereo not drawn),/,/,/,0.691,/,/,/,/,/,/,/

# Source: PubChem BioAssay
